This is an account of results in PubChem BioAssay (EPA / NIEHS).

“And” between values parts separate entries of the source, which are not always exact repeats. Equal entries are not always repeated. Results filed as inconclusive are left out. Some structures have more than one record in an assay (separate samples or runs), and their calls can disagree. The source made the active and inactive calls. Rule for the calls, unless noted: active = hit-call score of the fitted dose curve at least 0.9, where 1 is the maximum; inconclusive = response in the unintended direction; inactive = score below 0.9.

Experiment [1] is described as follows: TOX21_p53_BLA_p4_viability: Viability Assessment in the Tox21 HCT-116 p53 Agonism Beta-lactamase Assay, Phase 4 (AID 2283597).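 Note: hits lower the luminescence signal meaning cytotoxicity.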 The essentials:
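Cells plated, 5 h pre-incubation; DMSO compounds pinned (217-fold dilution); 16 h, 37C/5% CO2; CCF4-AM 2 h RT; CellTiter-Glo 30 min RT; luminescence read.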

Experiment [2] concerns the target Cellular tumor antigen p53 (Homo sapiens) (UniProt P04637). In words: TOX21_p53_BLA_p5_ratio: Tox21 HCT-116 p53 Agonism Beta-lactamase Assay, Ratio, Phase 5 (AID 2283599). The procedure, abridged: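 Beta-lactamase reporter ratio (blue 460 nm over green 530 nm, 405 nm excitation) after 2 h CCF4-AM loading, in HCT-116 cells exposed 16 h at 37 C to compounds pinned at 217-fold dilution. Increases relative to DMSO baseline scored.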

Experiment [3] in a line: TOX21_p53_BLA_p5_viability: Viability Assessment in the Tox21 HCT-116 p53 Agonism Beta-lactamase Assay, Phase 5 (AID 2283600). The essentials:
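4000 cells/well; 5 h pre-incubation; DMSO compounds pin-transferred, 217-fold dilution; 16 h, 37C/5% CO2; CCF4-AM 2 h RT; CellTiter-Glo 30 min RT; luminescence.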

The target of experiment [4] is Cellular tumor antigen p53 (Homo sapiens) (UniProt P04637). In words: TOX21_p53_BLA_p4_ratio: Tox21 HCT-116 p53 Agonism Beta-lactamase Assay, Ratio, Phase 4 (AID 2283601). The essentials:
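Signal is the blue/green (460nm/530nm) ratio of cleaved versus uncleaved CCF4-AM substrate, read after 2 h substrate loading. Cells were HCT116 carrying the p53-responsive beta-lactamase reporter, dosed 16 h at 37C, 5% CO2; CellTiter-Glo measured in parallel.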

Experiment [5] is described as follows: Tanguay_ZF_120hpf_MORT_legacy: (Legacy) Oregon State University Tanguay Lab 120 Hour Post-fertilization zebrafish Assay for Mortality (AID 2283633).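 For AC50: fitted as increase in binary mortality versus DMSO negative control.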 The essentials: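 5D WT zebrafish, chorion removed 4 hpf; 1 embryo/well from 6 hpf; static exposure to 120 hpf, 28C, dark, sealed. Final DMSO 0.64%. Readout: binary mortality, brightfield, 24 + 120 hpf; DMSO as negative control.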

Experiment [6] can be described thus: Tanguay_ZF_120hpf_YSE_legacy: (Legacy) Oregon State University Tanguay Lab 120 Hour Post-fertilization zebrafish Assay for Yolk Sac Edema (AID 2283634). The procedure, abridged:
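Dechorionate (pronase, 4 hpf) → place one 6 hpf embryo per well → static compound exposure, sealed and foil-covered, 28C, to 120 hpf → record yolk sac edema as present or absent. Final DMSO 0.64%.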

The nature of experiment [7]: Tanguay_ZF_120hpf_AXIS_legacy: (Legacy) Oregon State University Tanguay Lab 120 Hour Post-fertilization zebrafish Assay for Body Axis Malformation (AID 2283635). The essentials:
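Chorion is removed with pronase at 4 hpf, then single 6 hpf embryos are dosed (final DMSO 0.64%) and held statically at 28C in sealed, foil-covered plates. At 120 hpf body axis malformation is recorded as present or absent.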

Experiment [8] is described as follows: Tanguay_ZF_120hpf_EYE_legacy: (Legacy) Oregon State University Tanguay Lab 120 Hour Post-fertilization zebrafish Assay for Eye Malformation (AID 2283636). The procedure, abridged:
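Read-out is binary presence or absence of eye malformation, scored by brightfield microscopy at 120 hpf. Single larvae were exposed from 6 hpf in embryo medium containing 0.64% DMSO, with DMSO as baseline.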

A short description of experiment [9]: Tanguay_ZF_120hpf_SNOU_legacy: (Legacy) Oregon State University Tanguay Lab 120 Hour Post-fertilization zebrafish Assay for Snout Malformation (AID 2283637). The procedure, abridged: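 Snout malformation read as a yes/no call on brightfield images of 120 hpf larvae (Tropical 5D strain). Static exposure began at 6 hpf on dechorionated embryos in 0.64% DMSO, with gain of signal analysed versus DMSO controls.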

A short description of experiment [10]: Tanguay_ZF_120hpf_OTIC_legacy: (Legacy) Oregon State University Tanguay Lab 120 Hour Post-fertilization zebrafish Assay for Otic Vesicle Malformation (AID 2283639). The procedure, abridged:
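Tropical 5D wild-type zebrafish embryos statically exposed in 0.64% DMSO at 28C until 120 hpf; 5uM trimethyltin chloride as positive control. Otic vesicle malformation scored present/absent by brightfield; dead embryos not scored; gain fitted versus DMSO.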

Experiment [11] in a line: Tanguay_ZF_120hpf_PE_legacy: (Legacy) Oregon State University Tanguay Lab 120 Hour Post-fertilization zebrafish Assay for Pericardial Edema (AID 2283640). The procedure, abridged:
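Embryos from wild-type 5D adults were staged, then dosed in 0.64% DMSO. They were kept sealed in the dark at 28C until 120 hpf. Pericardial edema was then recorded as present or absent.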

The nature of experiment [12]: Tanguay_ZF_120hpf_BRAI_legacy: (Legacy) Oregon State University Tanguay Lab 120 Hour Post-fertilization zebrafish Assay for Brain Malformation (AID 2283641). The essentials:
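Wild-type 5D larvae, static waterborne exposure to 120 hpf, 28C, 0.64% v/v DMSO. Brightfield scoring of brain defects, binary; dead embryos excluded. Positive ctrl 5uM trimethyltin chloride.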

The nature of experiment [13]: Tanguay_ZF_120hpf_SOMI_legacy: (Legacy) Oregon State University Tanguay Lab 120 Hour Post-fertilization zebrafish Assay for Somite Malformation (AID 2283647). The procedure, abridged:
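Read-out: presence or absence of somite malformation in 120 hpf larvae, gain-of-signal relative to DMSO baseline. Embryos lacked chorion (pronase, 4 hpf) and were exposed statically from 6 hpf at 28C; dead larvae not scored.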

Experiment [14] is described as follows: Tanguay_ZF_120hpf_PFIN_legacy: (Legacy) Oregon State University Tanguay Lab 120 Hour Post-fertilization zebrafish Assay for Pectoral Fin Malformation (AID 2283648).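 Note: each larva judged yes or no for fin defect by brightfield with dead larvae skipped.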 The essentials:
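5D WT zebrafish; pronase dechorionation 4 hpf; 1 embryo/well at 6 hpf; static exposure to 120 hpf, 28C, sealed, foil-covered; final DMSO 0.64% v/v; 5 uM trimethyltin chloride positive control; fin defect scored yes/no.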

The nature of experiment [15]: Tanguay_ZF_120hpf_CFIN_legacy: (Legacy) Oregon State University Tanguay Lab 120 Hour Post-fertilization zebrafish Assay for Caudal Fin Malformation (AID 2283649). The procedure, abridged:
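Binary presence or absence of caudal fin malformation at 120 hpf, read by brightfield microscopy, with DMSO as baseline. Larvae came from 5D wild-type embryos exposed statically from 6 hpf at 28C after pronase dechorionation.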

The nature of experiment [16]: Tanguay_ZF_120hpf_JAW_legacy: (Legacy) Oregon State University Tanguay Lab 120 Hour Post-fertilization zebrafish Assay for Jaw Malformation (AID 2283638). The procedure, abridged:
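Steps: dechorionate 4 hpf embryos (pronase); plate 1/well at 6 hpf; add test chemical, 0.64% DMSO final; seal, cover, hold at 28C statically to 120 hpf; score jaw defect presence/absence microscopically. Dead embryos not scored.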

The nature of experiment [17]: Tanguay_ZF_120hpf_PIG_legacy: (Legacy) Oregon State University Tanguay Lab 120 Hour Post-fertilization zebrafish Assay for Pigmentation Malformation (AID 2283650). The essentials:
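Pronase dechorionation at 4 hpf; embryos plated at 6 hpf, one per well; static exposure, sealed and foil-covered, 28C, to 120 hpf; pigmentation read by brightfield, binary; DMSO 0.64% baseline, 5uM trimethyltin chloride positive control.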

The nature of experiment [18]: Tanguay_ZF_120hpf_CIRC_legacy: (Legacy) Oregon State University Tanguay Lab 120 Hour Post-fertilization zebrafish Assay for Circulatory Malformation (AID 2283651). The procedure, abridged: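 Dechorionated wild-type 5D zebrafish embryos, one per well, statically exposed from 6 to 120 hpf at 28C with 0.64% DMSO; circulatory malformation scored present/absent by brightfield microscopy at 120 hpf, dead embryos excluded.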

Read-out in experiment [19]: kallikrein-3 (KLK3), KLK3 (gene 354)
In words: LTEA_HepaRG_KLK3: Life Technologies and Expression Analysis (LTEA) Assay for kallikrein-3 (KLK3) using HepaRG (AID 2283652; active = hit-call score of the fitted dose curve at least 0.9, where 1 is the maximum; inactive = score below 0.9). Conditions: mRNA level, 48 h; actives raise or lower the signal. The essentials: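 Differentiated human HepaRG cells in serum-free induction medium exposed 48 h in duplicate, eight-point half-log series from 100 uM in 0.5% DMSO. KLK3 mRNA by qRT-PCR, normalised to ACTB, GAPDH, POLR2A; bidirectional fit versus DMSO.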

Read-out in experiment [20]: solute carrier (SLC22A6), SLC22A6 (gene 9356)
The experiment is described as follows: LTEA_HepaRG_SLC22A6: Life Technologies and Expression Analysis (LTEA) Assay for solute carrier (SLC22A6) using HepaRG (AID 2283653; active = hit-call score of the fitted dose curve at least 0.9, where 1 is the maximum; inactive = score below 0.9). The note with it: mRNA level, 48 h; actives raise or lower the signal. The essentials: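 Read-out is SLC22A6 transcript level by qRT-PCR, normalised to three housekeeping genes and fitted for gain or loss relative to 0.5% DMSO vehicle. Human HepaRG cells received chemicals at up to 100 uM for 48 h.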

Cellular tumor antigen p53 (Homo sapiens), sequence (P04637 whole entry, looked up): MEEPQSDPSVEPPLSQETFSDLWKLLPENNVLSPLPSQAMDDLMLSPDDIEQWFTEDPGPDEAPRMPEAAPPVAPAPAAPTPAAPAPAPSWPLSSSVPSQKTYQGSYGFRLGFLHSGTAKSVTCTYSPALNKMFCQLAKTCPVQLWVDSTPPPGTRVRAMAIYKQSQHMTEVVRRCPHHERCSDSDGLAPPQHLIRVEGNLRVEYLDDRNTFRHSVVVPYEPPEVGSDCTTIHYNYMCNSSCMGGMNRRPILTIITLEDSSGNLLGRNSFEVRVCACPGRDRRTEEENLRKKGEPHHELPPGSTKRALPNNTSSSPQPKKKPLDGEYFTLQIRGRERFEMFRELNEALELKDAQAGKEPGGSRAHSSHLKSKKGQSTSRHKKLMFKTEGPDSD

Regarding `COC(=O)CCCC(=O)OC`, the molecule was classed as inactive in experiment [1], in experiment [2], in experiment [3], in [4], in [5] and in [6]. The molecule was called inactive in experiment [7], in experiment [8], in experiment [9], in [10], in experiment [11] and in experiment [12]. Further, the outcome in experiment [13], in [14] and in experiment [15] was inactive.

Turning to `CCc1cc(C2=C(C(=O)O)N(c3ccccc3C(F)(F)F)S(=O)(=O)c3ccccc32)cc2c1OCO2`, the concentration at half-maximal activity (AC50) in experiment [1] was 68 µM (active); in [4] it was 75.1 µM (active). Moreover, the result in experiment [2], in [3], in experiment [5], in experiment [6], in experiment [7] and in experiment [8] was inactive. The molecule was called inactive in [9], in experiment [16], in [11], in experiment [14] and in [15].

Turning to `CN(C)CCCN1c2ccccc2Sc2ccc(Cl)cc21`, the AC50 was 36.8 µM (active) and 73.4 µM (active) in experiment [1]; 77.8 µM (active) in experiment [3]; 20.6 µM (active) in experiment [4]; 16.3 µM (active) in experiment [5]. Moreover, the result in experiment [2], in [4], in [6], in experiment [7], in [8] and in [9] was inactive. Also, the outcome in experiment [10], in [11], in experiment [13], in [14], in experiment [15] and in [17] was inactive. Moreover, the molecule was classed as inactive in experiment [18], in [19] and in experiment [20].

`c1ccc2occc2c1`: the result in [1], in experiment [2], in experiment [3], in experiment [4], in [5] and in experiment [7] was inactive. Moreover, the molecule was called inactive in [8], in [16], in [10], in experiment [11], in [12] and in [13]. Further, the molecule was classed as inactive in [14], in [15], in [17] and in experiment [18].

With `COC(=O)[C@H]1[C@H]2C[C@@H]3c4[nH]c5cc(OC)ccc5c4CCN3C[C@H]2C[C@@H](OC(=O)c2cc(OC)c(OC)c(OC)c2)[C@@H]1OC`, the molecule was classed as inactive in experiment [1], in experiment [2], in experiment [3], in experiment [4], in experiment [5] and in experiment [6]. Besides, the molecule was classed as inactive in experiment [7], in [8], in [9], in experiment [16], in experiment [10] and in [11]. Moreover, the outcome in experiment [13], in experiment [14], in [15] and in experiment [18] was inactive.

Take `O=C(O)c1[nH]n(-c2ccc(S(=O)(=O)O)cc2)c(=O)c1N=Nc1ccc(S(=O)(=O)O)cc1`: the call in experiment [1], in experiment [2], in [3], in experiment [5], in experiment [6] and in experiment [7] was inactive. The outcome in experiment [8], in experiment [9], in experiment [16], in [10], in [11] and in experiment [12] was inactive. For the same molecule, the molecule was classed as inactive in experiment [13], in experiment [14], in experiment [15], in [17] and in [18]. Also, the AC50 was 0.0652 nM (active) in [2] and 6.18e-05 µM (active) in experiment [4].

Turning to `Cc1c(C)c2c(c(C)c1O)CCC(C)(COc1ccc(CC3SC(=O)NC3=O)cc1)O2` (configuration not stated), the AC50 in experiment [1] was 66.4 µM (active) and 34.8 µM (active); in experiment [2], 56.1 µM (active) and 34.1 µM (active); in [3], 87 µM (active); in [4], 76 µM (active) and 35.5 µM (active). The outcome in [3], in experiment [5], in experiment [6], in experiment [7], in [8] and in [9] was inactive. Also, the molecule was called inactive in [16], in experiment [10], in [11], in experiment [12], in experiment [13] and in experiment [14]. Further, the molecule was classed as inactive in experiment [15], in experiment [17] and in experiment [18].
